PLK1 PBD block: qHTS for Inhibitors of PLK1-PDB (polo-like kinase 1 - polo-box domain): Primary Screen; Plk1 PBD binding of FITC phosphopeptide, fluorescence polarization; Potency, µM, for inactives: max response, negative = inhibition, most hits filed as inhibitors; hit rate 2.8% among 360,000; AID 720504, 2013; further: potency means the concentration at half of the fitted maximal effect; series mostly up to about 57 µM; on the % scale 0 is the no-effect control and ±100 the full control effect; nearly all actives have a fitted effect of over 65% in size
PI5P4Ka inh: qHTS for Inhibitors of phosphatidylinositol 5-phosphate 4-kinase (PI5P4K); Phosphatidylinositol 5-phosphate 4-kinase type-2 alpha (Homo sapiens), P48426; PI5P4Kalpha enzyme, ADP-Glo luminescence, 60 min; stronger effect = lower value; max response, %; hit rate 1.2% among 330,000; active means max response of -50% or lower; inconclusive means between -30% and -50%; inactive means -30% or higher; further: value at the top dose of about 77 µM; on the % scale 0 is the no-effect control and ±100 the full control effect
Target sequence (P48426 whole entry, looked up): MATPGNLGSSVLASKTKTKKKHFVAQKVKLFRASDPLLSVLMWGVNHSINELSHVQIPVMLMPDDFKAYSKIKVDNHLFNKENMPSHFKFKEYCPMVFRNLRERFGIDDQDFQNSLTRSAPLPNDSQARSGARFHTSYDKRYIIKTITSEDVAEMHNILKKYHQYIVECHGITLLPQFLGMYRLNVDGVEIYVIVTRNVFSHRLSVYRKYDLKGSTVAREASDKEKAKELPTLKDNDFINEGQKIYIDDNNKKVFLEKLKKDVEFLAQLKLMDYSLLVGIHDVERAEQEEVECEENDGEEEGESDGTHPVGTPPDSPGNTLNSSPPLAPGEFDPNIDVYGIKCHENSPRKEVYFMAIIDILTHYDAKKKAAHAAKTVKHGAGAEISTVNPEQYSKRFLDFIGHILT
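Compounds were pin-transferred onto PI5P4Kalpha and substrate in HEPES pH 7.4 buffer with EGTA, CHAPS and 5% DMSO. ATP (5 microM final) started the reaction, which ran 60 minutes at room temperature before ADP-Glo detection.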
Rango release inh: qHTS Assay for Inhibitors of RanGTP induced Rango (Ran-regulated importin-beta cargo) - Importin beta complex dissociation; Snurportin-1 (Homo sapiens) + GTP-binding nuclear protein Ran (Homo sapiens) + Importin …; Biochemical FRET Rango-importin beta, RanGTP-induced dissociation; Potency, µM (series often up to 46.1 µM), for inactives: at the top dose activity change, negative = inhibition; hit rate 0.071% among 340,000; calls by dose curve; further: potency means the concentration at half of the fitted maximal effect; % of control where 0% means no effect; nearly all actives have a fitted effect of over 45% in size
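Compounds preincubate 5 min with complex of recombinant Rango and importin beta in PBS with 1 mM DTT. Ran (0.6 uM) loaded with 2 mM GTP plus 0.2 uM RCC1 starts dissociation; FRET is recorded 45 min later.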
VDR inh: Inhibitors of the vitamin D receptor (VDR): qHTS | VDR-SRC2-3 peptide fluorescence polarization, 2 h | Potency, µM, for the others: max response, negative = inhibition, usual class: inhibitors | hit rate 0.93% among 400,000; further: potency means the concentration at half of the fitted maximal effect; on the % scale 0 is the no-effect control and ±100 the full control effect
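Two reagent solutions held at 4 deg C in the dark were dispensed, compounds pinned at 23 nl, and the mixture incubated 2 h at room temperature. Read-out: fluorescence polarization of VDR–SRC2-3 peptide binding.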
Rango complex inh: qHTS Assay for Inhibitors of Rango (Ran-regulated importin-beta cargo) - Importin beta complex formation; Rango CFP/YFP FRET sensor + importin beta, 45 min; Potency, µM (doses to about 92.2 µM), without a hit: top-dose inhibition of complex formation; hit rate 0.031% among 340,000; calls by dose curve;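 further: potency means the concentration at half of the fitted maximal effect; 0% = DMSO wells and 100% = buffer wells lacking importin beta; nearly all actives have a fitted effect of over 15% in size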
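Inhibition scored from the CFP 486 nm/YFP 530 nm FRET ratio 45 min after adding 0.125 microM importin beta to 50 nM Rango biosensor preincubated 5 min with compound (room temperature, PBS with DTT, Tween-20, BSA). No-importin wells as positive control.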
GCN5L2 inh: qHTS Assay for Inhibitors of GCN5L2; Potency, µM (doses to about 58.9 µM), for the others: at the highest dose activity change, negative = inhibition, most hits filed as inhibitors; hit rate 0.21% among 390,000; AID 504327, 2011; GCN5L2 HAT assay, ThioGlo1 CoA-SH fluorescence; further: potency means the concentration at half of the fitted maximal effect; on the % scale 0 is the no-effect control and ±100 the full control effect
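GCN5L2 (20nM final) in 50mM HEPES, 0.1mM EDTA pH 7.5, 0.01% Tween-20 was preincubated 15 min at room temperature with compound, then given ThioGlo1 (50uM), H3(1-25) peptide (75uM) and acetyl-CoA (70uM); CoA-thiol fluorescence (Ex340/Em540) was read at 0 and 20 min.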
* marks the source's active call; other numbers are inactive results; ? = inconclusive; nt = not tested or not shown; ! = a repeat was not active. In the library only some 3.6% were active in any assay of this set; here they are far more common. Unless noted, the call rests on the fitted dose curve; in most records, active means well fitted curve in the direction sought with a large enough effect; inconclusive means small, poorly fitted or top-dose-only effect, or another doubt; inactive means no such curve, though single readings can be large; an effect the other way counts as inactive or inconclusive.

SMILES | PLK1 PBD block | PI5P4Ka inh | Rango release inh | VDR inh | Rango complex inh | GCN5L2 inh
C=CCC(CC=C)(CNC(=O)C(=O)Nc1cccc(C(F)(F)F)c1)c1ccccc1 | nt | nt | nt | 6% | nt | -22%
Cc1ccc(C)n1-c1ccc(C(=O)NC2CCN(Cc3ccccc3)CC2)cc1 | -12% | 0 | 6% | -16% | 4% | 2%
COc1ccc(/C=C2/SC(=S)N(CCCC(=O)Nc3ccccc3C(=O)O)C2=O)cc1 | ? | ? | -4% | ? | -4% | -11%
NC(=S)NN=Cc1ccc(-c2ccc(S(=O)(=O)Nc3ncccn3)cc2)o1 | 30µM* | -55* | ? | -16% | ? | ?
COc1ccc(C(=O)CSc2nnc(-c3ccco3)n2CC2CCCO2)cc1 (stereo not drawn) | -14% | -11 | 0% | -7% | 5% | -2%
Cc1cccc(CN2CC34CCC(CC3S2(=O)=O)O4)c1 (stereo not drawn) | nt | nt | nt | 7% | nt | nt
COc1ccc(/C=C2\SC(=S)N(CCCC(=O)NNC(=O)c3ccccc3O)C2=O)cc1 | 24µM* | 14 | -2% | -2% | ? | 1%
CN=c1scc(C)n1/N=C/c1ccc(O)c(O)c1O | 6.7µM* | ? | -7% | -3% | -2% | ?
O=C(O)c1cccc(NC(=O)c2cn(-c3ccccc3)nc2-c2cccc(Br)c2)c1 | ? | ? | -4% | -8% | 4% | -15%
Oc1ccc(NCc2ccccc2OCc2ccccc2F)cc1 | -11% | -23 | -11% | 40µM* | 0% | -8%
O=[N+]([O-])c1ccc(O)c2ncccc12 | -13% | -1 | 13% | 40µM*! | ? | 5%
C/C(=N\Nc1nc2ccccc2c(=O)n1O)c1ccco1 | 21µM* | ? | 6% | -16% | -5% | -19%
FC(F)(F)c1ccccc1/C=N/n1c(C2CCCCC2)n[nH]c1=S | 27µM* | -1 | -1% | -10% | -1% | -6%
Cc1ccc(OCC(=O)Nc2ccc3c4c(cccc24)CC3)c(C)c1 | -11% | -4 | -11% | 4% | 2% | 1%
CCOC(=O)C1CCN(C(=O)Cn2nc(CC)n3c(cc4sccc43)c2=O)CC1 | nt | nt | nt | -6% | nt | -6%
COc1ccc2c(CNCCc3ccccc3OC)c(C(=O)O)n(Cc3ccc(F)cc3Cl)c2c1 | nt | nt | nt | -2% | nt | ?
O=C(Nc1ccccc1)Nc1cccc2nsnc12 | -6% | 2 | ? | 1% | ? | -3%
COc1ccc(OC)c(/C=C/C(=O)Nc2ccc(C(=O)OCCC(C)C)cc2)c1 | nt | nt | nt | -4% | nt | 45%
O=C(NC(=S)N1CCCCC1CO)c1cccs1 (stereo not drawn) | 21µM* | 4 | 5% | ? | 1% | -5%
CSc1cccc(NC(=O)CC(c2ccc(F)cc2)N2Cc3ccccc3C2=O)c1 (stereo not drawn) | nt | nt | nt | 11% | nt | -5%
CCCCCCCCCOC(=O)CNc1nc(C#N)nc(NCC(=O)OCCCCCCCCC)n1 | nt | nt | nt | -12% | nt | nt
COc1ccc2cc(S(=O)(=O)N3CCCC(C)C3)ccc2c1 (stereo not drawn) | 27µM* | 3 | -9% | 89µM* | -1% | -5%
O=c1c2ccccc2c(-c2n[nH]c(=S)o2)nn1Cc1ccccc1 | ? | -86* | -2% | -13% | 0% | -5%
NNC(=O)c1nn(-c2ccc(Cl)cc2)cc1O | 17µM* | ? | 3% | ? | 5% | -12%
Cc1cc(OC(=O)c2ccco2)c(Sc2ccccc2[N+](=O)[O-])c(=O)o1 | 5.3µM* | 1 | 9% | ? | 2% | -14%

Compound activity (PubChem)
